Here are results for 15 compounds from PubChem BioAssay.

As a reminder, the inhibition is the share of the control response that was lost under treatment.

Test [1] deals with TRPC4 beta (transient receptor potential cation channel C4), mouse. Briefly: activators of mouse TRPC4 channel, confirmation, cell-based, Fluo4 calcium, HEK293 TRPC4beta/mu-opioid, duplicates, 10 µM (AID 2426;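 active = fluorescence ratio normalized to control raised more than 50% in primary screen plus both repeat runs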). The settings on record: Fluo4 calcium fluorescence, at 10 µM; active compounds read high.
Test [2] concerns transient receptor potential cation channel C4 beta (TRPC4), mouse. Briefly: activators of mouse TRPC4 channel, confirmation, cell-based, second round, Fluo4, HEK293 TRPC4beta/mu-opioid, 1 µM (AID 2461;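 active = primary screen active and over 50% activation in each of two duplicate runs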). The settings on record: Fluo4 calcium fluorescence, at 1 µM; active compounds read high.
The test system of test [3] is TRPC4 (transient receptor potential cation channel C4 beta), mouse. The experiment in a line: positive allosteric modulators of mouse TRPC4, confirmation, cell-based, second round, Fluo-4, HEK293 TRPC4beta/mu-opioid, 1 µM (AID 2554;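 active = primary screen hit whose fluorescence ratio, in both repeats, exceeds the weak agonist control mean by 3 SD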). The following applies: DAMGO EC20, Fluo-4 calcium flux, at 1 µM; active compounds read high. In general terms: Calcium assays in cells follow changes in intracellular calcium, usually with a dye or a luminescent sensor.

For test [4], the system named is TRPC4 beta (transient receptor potential cation channel C4), mouse. The experiment in a line: positive allosteric modulators of mouse TRPC4, confirmation, cell-based, Fluo-4, HEK293 TRPC4beta/mu-opioid (AID 2555;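 active = primary screen hit whose calcium fluorescence ratio, in both repeats, exceeds the weak agonist control mean by 3 SD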). The following applies: DAMGO EC20, Fluo-4 calcium flux, at 10 µM; active compounds read high.
Test [5] deals with Short transient receptor potential channel 4 (Mus musculus) (UniProt Q9QUQ5). Briefly: inhibitors of mouse TRPC4 channel, confirmation, cell-based, Fluo4, HEK293 TRPC4beta/mu-opioid (AID 2636;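 active = calcium signal cut by more than 3 SD below the full-agonist control yet still positive, in both repeats and the earlier primary screen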). The following applies: DAMGO, Fluo4 calcium flux, at 10 µM; active compounds read high.
Sequence of Short transient receptor potential channel 4 (Mus musculus) (Q9QUQ5 whole entry, looked up): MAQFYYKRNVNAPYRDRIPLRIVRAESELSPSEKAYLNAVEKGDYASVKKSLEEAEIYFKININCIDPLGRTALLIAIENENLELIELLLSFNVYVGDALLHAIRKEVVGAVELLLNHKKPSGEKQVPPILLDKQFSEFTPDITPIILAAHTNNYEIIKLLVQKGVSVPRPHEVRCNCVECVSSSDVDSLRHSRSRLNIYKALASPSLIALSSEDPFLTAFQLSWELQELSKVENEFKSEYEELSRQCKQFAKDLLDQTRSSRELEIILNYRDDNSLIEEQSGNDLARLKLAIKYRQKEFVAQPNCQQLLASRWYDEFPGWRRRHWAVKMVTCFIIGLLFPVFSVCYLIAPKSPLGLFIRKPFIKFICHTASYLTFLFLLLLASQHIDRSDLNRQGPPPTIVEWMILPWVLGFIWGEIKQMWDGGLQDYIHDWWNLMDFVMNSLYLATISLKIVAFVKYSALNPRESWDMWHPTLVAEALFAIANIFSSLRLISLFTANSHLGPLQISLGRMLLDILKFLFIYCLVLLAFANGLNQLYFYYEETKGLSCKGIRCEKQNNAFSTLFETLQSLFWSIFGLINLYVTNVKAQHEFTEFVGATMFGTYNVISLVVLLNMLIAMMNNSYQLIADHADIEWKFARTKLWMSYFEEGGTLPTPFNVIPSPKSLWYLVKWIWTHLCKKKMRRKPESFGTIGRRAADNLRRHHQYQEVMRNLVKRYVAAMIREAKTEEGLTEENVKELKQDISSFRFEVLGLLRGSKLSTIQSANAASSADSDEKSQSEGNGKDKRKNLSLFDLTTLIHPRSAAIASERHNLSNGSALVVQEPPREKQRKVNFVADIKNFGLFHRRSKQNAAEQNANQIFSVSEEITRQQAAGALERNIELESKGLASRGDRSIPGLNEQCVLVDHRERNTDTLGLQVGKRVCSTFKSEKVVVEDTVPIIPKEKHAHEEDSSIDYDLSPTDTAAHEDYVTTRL
Test [6] shares this target. Briefly: inhibitors of mouse TRPC4 channel, confirmation, cell-based, second round, Fluo4, HEK293 TRPC4beta/mu-opioid, 1 µM (AID 2637;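 active = calcium signal ratio cut to more than 3 SD under the fully stimulated control mean yet still positive, in both repeats and the primary screen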). The following applies: Fluo4 calcium flux, DAMGO, at 1 µM; active compounds read high.
For test [7] the target is unchanged. The experiment in a line: mouse TRPC4 channel activators, dose response, cell-based, HEK293 TRPC4/mu-opioid, Fluo-4 calcium (AID 434937;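 active = primary screen activator hit with a dose response curve and TRPC4 channel activation at any tested dose; inactive = no activation, no dose response, or not a primary hit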). The settings on record: HEK293 TRPC4 cells, Fluo-4 calcium fluorescence ratio; series mostly up to 20 µM.
The target is the same in test [8]. The experiment in a line: TRPC4 positive allosteric modulators, dose response, cell-based, HEK293 TRPC4/mu-opioid, Fluo-4 calcium, EC20 DAMGO (AID 434941;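 active = earlier screen potentiator hit that boosts the TRPC4 ion channel at some dose, with a dose response; inactive = no potentiation, no dose response, or not a prior hit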;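 also: calcium entry triggered by an EC20 dose of DAMGO at the co-expressed mu-opioid receptor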). The following applies: HEK293 TRPC4/mu-opioid cells, Fluo-4 calcium fluorescence; series mostly up to 20 µM.
Test [9] shares this target. Briefly: mouse TRPC4 channel inhibitors, dose response, cell-based, HEK293 TRPC4/mu-opioid, Fluo-4 calcium (AID 434942). The settings on record: HEK293 TRPC4/mu-opioid cells, DAMGO-evoked Fluo-4 calcium ratio; series mostly up to 20 µM.
For test [10], the target named is Short transient receptor potential channel 6 (Mus musculus) (UniProt Q61143). The experiment in a line: inhibition of mouse TRPC6 channel, confirmation, selectivity assay for TRPC4 inhibitor project, cell-based, HEK293, membrane potential dye, duplicate (AID 434948;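 active = active in primary screen and both duplicates, each dropping signal beyond three positive-control SD with fluorescence still positive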). The following applies: HEK293 TRPC6, membrane potential dye fluorescence, at 10 µM, stimulated with maximal-effect acetylcholine; active compounds read high.
Sequence of Short transient receptor potential channel 6 (Mus musculus) (Q61143 whole entry, looked up): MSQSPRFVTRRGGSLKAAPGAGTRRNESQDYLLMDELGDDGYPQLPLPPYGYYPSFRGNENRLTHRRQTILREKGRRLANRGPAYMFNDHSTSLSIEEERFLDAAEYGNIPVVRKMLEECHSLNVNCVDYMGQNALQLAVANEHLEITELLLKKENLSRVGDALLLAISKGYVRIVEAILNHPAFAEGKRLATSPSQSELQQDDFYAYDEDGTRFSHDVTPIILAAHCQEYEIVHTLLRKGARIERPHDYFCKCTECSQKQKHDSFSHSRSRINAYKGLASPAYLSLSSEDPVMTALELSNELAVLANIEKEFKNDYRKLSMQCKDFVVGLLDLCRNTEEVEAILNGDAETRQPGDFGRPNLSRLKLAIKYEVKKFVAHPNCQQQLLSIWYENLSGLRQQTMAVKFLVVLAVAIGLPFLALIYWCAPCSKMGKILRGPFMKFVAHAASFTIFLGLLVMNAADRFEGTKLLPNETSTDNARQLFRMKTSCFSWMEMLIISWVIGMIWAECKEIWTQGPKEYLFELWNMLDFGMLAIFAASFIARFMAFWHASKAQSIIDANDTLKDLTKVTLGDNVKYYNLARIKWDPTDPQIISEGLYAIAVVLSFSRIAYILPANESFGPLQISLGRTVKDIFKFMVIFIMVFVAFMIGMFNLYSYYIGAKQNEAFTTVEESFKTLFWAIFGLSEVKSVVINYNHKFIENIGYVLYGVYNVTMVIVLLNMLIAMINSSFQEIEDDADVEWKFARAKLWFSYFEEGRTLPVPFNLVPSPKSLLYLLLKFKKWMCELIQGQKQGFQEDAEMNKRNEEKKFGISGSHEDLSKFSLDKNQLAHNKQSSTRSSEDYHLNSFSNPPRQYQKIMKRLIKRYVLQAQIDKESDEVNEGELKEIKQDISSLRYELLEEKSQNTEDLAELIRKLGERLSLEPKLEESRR

Test [11] has the same target. Briefly: activation of mouse TRPC6 channel, confirmation, selectivity assay for TRPC4 activator project, cell-based, HEK293, membrane potential dye, duplicate (AID 434950;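 active = membrane potential signal rise above negative control mean plus 3 SD in both duplicates, also active in the earlier TRPC4 screen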;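 as to activation: 0% = buffer only wells and 100% = acetylcholine maximal-effect wells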). The following applies: HEK293 TRPC6, membrane potential fluorescence, at 10 µM; active compounds read high.
The target is the same in test [12]. Briefly: TRPC6 potentiation by TRPC4 potentiator hits, confirmation, selectivity assay for TRPC4 potentiator project, HEK293 cells, membrane potential dye, duplicate (AID 434952;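 active = compound raising the membrane signal above positive-control mean plus 3 SD in both repeats, and a primary screen hit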). The settings on record: HEK293 TRPC6, membrane potential dye fluorescence, at 10 µM, maximal acetylcholine added after compound; active compounds read high.
Test [13] concerns the target Short transient receptor potential channel 4 (Mus musculus) (UniProt Q9QUQ5). Briefly: calcium flux activators in TRPC4/5HT1a cells, counter-screen for TRPC4 activator project, cell-based, second counter screen, HEK293 TRPC4/5HT1a, Fluo-4 (AID 434977;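 active = calcium signal rise above buffer-control mean plus 5 SD in both duplicates, and also a hit in the primary screen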). The settings on record: Fluo-4 calcium flux, at 10 µM; active compounds read high.
Test [14] can be described thus: calcium flux inhibitors in TRPC4/5HT1a cells, confirmation, counter-screen for TRPC4 inhibitor project, cell-based, second counter screen, HEK293 TRPC4/5HT1a, Fluo-4 (AID 434978;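 active = primary screen active whose calcium signal fell more than 3 SD beyond the full-serotonin control mean in both duplicate plates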;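 as to outcome: serotonin given first at submaximal then at maximal dose after compound preincubation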). The following applies: Fluo-4 calcium flux, at 10 µM, serotonin added to trigger calcium flux; active compounds read high.
For test [15], the system named is TRPC4 (mouse), co-expressed with 5HT1a in HEK293. The experiment in a line: calcium flux potentiators in TRPC4/5HT1a cells, confirmation, counter-screen for TRPC4 potentiator project, cell-based, second counter screen, HEK293 TRPC4/5HT1a, Fluo-4 (AID 434979;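 active = signal rise over 3 SD above mean of control wells given weak agonist, in both repeats and first screen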). The following applies: Fluo-4 calcium flux, at 10 µM, serotonin added at its EC20 dose; active compounds read high.

The nature of test [16]: calcium flux activation in mu-opioid HEK293 cells, confirmation, counter-screen for TRPC4 activator project, cell-based, HEK293 mu-opioid receptor line (AID 449723;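 active = hit in primary screen, with calcium signal over 5 SD above buffer well mean in both duplicates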;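 also: counter screen cells carry the mu-opioid receptor alone and lack TRPC4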). The settings on record: Fluo-4 calcium fluorescence, at 10 µM; active compounds read high.
The nature of test [17]: calcium flux enhancement in mu-opioid HEK293 cells, confirmation, counter-screen for TRPC4 allosteric potentiator project, cell-based, HEK293 mu-opioid receptor line (AID 449724;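 active = calcium signal rise more than 3 SD above the low-dose agonist control mean, in both duplicate plates and the primary screen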;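 also: HEK293 cells carrying mu-opioid receptor only with no TRPC4 channel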). The settings on record: Fluo-4 calcium flux, at 10 µM, compound added before EC20 DAMGO stimulus; active compounds read high.

Each structure is given as a SMILES string. For part of these data: Potency and affinity values are given separately. Activity calls are given as the source filed them.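 The calls were made as follows, unless noted: active = primary screen inhibitor hit that blocks the TRPC4 channel at some tested dose, yielding a dose curve; inactive = the rest.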

With `CCOc1ccc2nc(NCCNC(=O)C3CC3)c(C)cc2c1`, the result in test [1], in test [2], in test [3], in test [4], in test [5] and in test [6] was inactive. Also, the result in test [7], in [8], in test [9], in [10], in [11] and in [12] was inactive. The result in [13], in [14], in test [15], in [16] and in [17] was inactive.
As for `CC(C)n1c(SCC(=O)N2c3ccccc3Sc3ccccc32)nc2c1c(=O)n(C)c(=O)n2C`, the outcome in [1], in test [2], in test [3], in test [4], in [5] and in test [6] was inactive. Also, the outcome in [7], in [8], in test [9], in test [10], in test [11] and in test [12] was inactive. Besides, the result in test [13], in test [14], in test [16] and in [17] was inactive. For the same compound, in [15], the potentiation was 50.7% (active).
`COc1ccc(NS(=O)(=O)c2csc(C(N)=O)c2)cc1OC`: the outcome in test [1], in test [2], in [3], in test [4], in test [5] and in test [6] was inactive. For the same compound, the outcome in test [7], in test [8], in test [9], in test [10], in [11] and in [12] was inactive. Also, the outcome in test [13], in test [14], in [16] and in test [17] was inactive. For the same compound, the potentiation in test [15] was 12.9% (active).
On to `O=C(CN1CCCCC1)Nc1ccccc1Oc1ccccc1`, for which the result in test [1], in [2], in test [3], in test [4], in test [6] and in [7] was inactive. The result in test [8], in [9], in [11], in test [12], in [13] and in test [15] was inactive. In addition, the result in test [16] and in test [17] was inactive. The inhibition in [5] is 92% (active); in test [10], 33.5% (active); in [14] it was 31.5% (active).
For `O=S(=O)(NCC1NCCc2ccccc21)c1ccccc1` (stereo not given), the outcome in test [1], in test [2], in test [3], in test [4], in test [5] and in test [6] was inactive. Moreover, the outcome in test [7], in test [8], in [9], in test [10], in [11] and in test [12] was inactive. Moreover, the outcome in test [13], in test [14], in test [15], in [16] and in test [17] was inactive.
For `COc1ccccc1N1CCN(Cc2cc(=O)c(OCC(=O)NC3CCCC3)co2)CC1`, the outcome in test [1], in [2], in test [3], in test [4], in test [5] and in test [6] was inactive. Moreover, the outcome in [7], in test [8], in test [9], in test [10], in test [11] and in test [12] was inactive. In addition, the result in [13], in [14], in test [15], in test [16] and in test [17] was inactive.
As to `CCC(=O)c1ccc(N2CCN(C(=O)c3ccccc3Br)CC2)c(F)c1`, the outcome in test [1], in [2], in test [3], in test [4], in test [5] and in test [6] was inactive. For the same compound, the result in test [7], in test [8], in test [9], in test [10], in test [11] and in [12] was inactive. Further, the outcome in test [13], in test [14], in test [16] and in test [17] was inactive. In addition, the potentiation in test [15] was 19.2% (active).
In the case of `CCCn1c(NCc2cc(OC)ccc2OC)nc2ccccc21`, the result in [1], in test [2], in test [3], in test [4], in test [5] and in test [6] was inactive. Further, the result in test [7], in test [8], in test [9], in [10], in test [11] and in test [12] was inactive. Moreover, the outcome in test [13], in test [14], in test [15], in [16] and in [17] was inactive.
As to `COc1ccc(C(=O)N2CCN(c3c(C)cccc3C)CC2)cc1OC`, the result in [1], in test [2], in test [3], in [4], in test [5] and in test [6] was inactive. Also, the outcome in test [7], in test [8], in test [9], in test [10], in [11] and in test [12] was inactive. Moreover, the outcome in [13], in test [14], in test [16] and in test [17] was inactive. The potentiation in test [15] was 15% (active).
For the compound `Cc1ccc(Cn2c(=N)c(C(=O)NC3CCCCC3)cc3c(=O)n4ccccc4nc32)cc1`, the result in [1], in test [2], in test [3], in test [5], in test [6] and in test [7] was inactive. Besides, the outcome in [8], in [9], in test [10], in test [11], in test [12] and in [13] was inactive. Further, the outcome in test [14], in test [15], in [16] and in test [17] was inactive. Also, the potentiation in [4] was 26% (active).
In the case of `CCCN1CCN(C(=S)NCc2ccc(Cl)cc2)CC1`, the result in [1], in [2], in test [3], in test [5], in test [6] and in test [7] was inactive. Moreover, the outcome in test [8], in [9], in test [10], in test [11], in test [12] and in test [13] was inactive. Further, the outcome in test [14], in test [16] and in test [17] was inactive. Also, the figures for the potentiation in test [4] and in test [15] were 8% (active) and 19.3% (active), respectively.
`COc1ccc(-c2cc(C(F)(F)F)nc(N3CCN(C)CC3)n2)cc1`: the outcome in test [1], in test [2], in [3], in test [4], in test [5] and in test [6] was inactive. The result in test [7], in [8], in test [9], in test [10], in test [11] and in [12] was inactive. The result in [13], in [14], in test [16] and in [17] was inactive. Also, in test [15], the potentiation was 14.5% (active).
Take `CC(C)c1nc2ccc(Br)cn2c1NC1CCCC1`: the result in test [1], in test [2], in test [3], in test [4], in test [5] and in [6] was inactive. Also, the result in [7], in test [8], in test [9], in [10], in test [11] and in test [12] was inactive. The outcome in [13], in [14], in test [15], in [16] and in [17] was inactive.
Regarding `Cc1[nH]c2ccccc2c1C(=O)CN1C(=O)NC(C)(c2ccc(Cl)cc2Cl)C1=O` (stereo not given), the outcome in test [1], in test [2], in test [3], in test [5], in [6] and in [7] was inactive. Also, the outcome in test [8], in test [9], in test [10], in [11], in test [12] and in [13] was inactive. Further, the outcome in test [14], in [16] and in test [17] was inactive. Besides, the figures for the potentiation in [4] and in [15] were 21% (active) and 37.7% (active), respectively.
Regarding `O=[N+]([O-])c1ccc(C[n+]2cccc(O)c2)cc1`, the result in test [1], in test [2], in test [3], in [4], in test [5] and in [6] was inactive. Besides, the outcome in [7], in test [8], in [9], in [10], in test [12] and in [13] was inactive. Besides, the outcome in test [14], in [15], in test [16] and in [17] was inactive. Also, the activation in test [11] is 28.5% (active).
